Potency and outcome data for eleven compounds are collected here from PubChem BioAssay (NCATS).

One assay relates to CRL-7250. The assay can be described thus: Cytotoxic Profiling of Annotated Libraries Using Quantitative High-Throughput Screening (AID 1296008). Conditions: Five cell lines viability, CellTiter-Glo ATP luminescence, 48-72 h; max response: stronger effect = lower value. In outline:
(§1)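 Cytotoxicity was measured as CellTiter-Glo ATP luminescence, read after 10 min at room temperature. Compound treatment of the cells lasted 48 or 72 hr at 37 degrees Celsius in a qHTS format.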
For orientation: ATP-based viability assays read luminescence as a measure of living cells.

The subject of the next assay is HEK293. Described as above. Conditions: Five cell lines viability, CellTiter-Glo ATP luminescence, 48-72 h; max response: stronger effect = lower value. The method in brief:
as §1

Assay [1] concerns HaCat. Described as above. Conditions: Five cell lines viability, CellTiter-Glo ATP luminescence, 48-72 h; max response: stronger effect = lower value. The method in brief:
as §1

The subject of another assay is KB-3-1. Described as above. The note with it: Five cell lines viability, CellTiter-Glo ATP luminescence, 48-72 h; max response: stronger effect = lower value. The method in brief:
as §1

The subject of the next assay is NIH3T3. The description is as above. The note with it: Five cell lines viability, CellTiter-Glo ATP luminescence, 48-72 h; max response: stronger effect = lower value. The method in brief:
as §1

The test system of the next assay is MKL-2. Kind of assay: qHTS assay to identify novel small-molecules to repurpose for Merkel cell carcinoma treatment (AID 1296009). Conditions: MCC and control cell lines, CellTiter-Glo viability, 72 h; series mostly up to 46 µM. The method in brief:
(§2)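 72 hr, 37 degree celsius; NPC 8-pt / MIPE 11-pt dose response; compound pinned in DMSO; CellTiter-Glo, 10 min RT, luminescence; normalized to no-cell and DMSO controls.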
A general note: In qHTS, concentration-response curves come from the screen itself.

The next assay relates to UISO. The description is as above. The note with it: MCC and control cell lines, CellTiter-Glo viability, 72 h; series mostly up to 46 µM. The method in brief: as §2
The test system of assay [2] is HACAT. The description is as above. The note with it: MCC and control cell lines, CellTiter-Glo viability, 72 h; series mostly up to 44.8 µM. The method in brief:
as §2

Another assay relates to MCC-13. The assay is described as above. Conditions: MCC and control cell lines, CellTiter-Glo viability, 72 h; series mostly up to 46 µM. In outline:
as §2

Another assay concerns MCC-26. The description is as above. Conditions: MCC and control cell lines, CellTiter-Glo viability, 72 h; series mostly up to 46 µM. The method in brief: as §2
In another assay the test system is MKL-1. The description is as above. Conditions: MCC and control cell lines, CellTiter-Glo viability, 72 h; series mostly up to 46 µM. The method in brief: as §2

The structures appear in SMILES notation. Where “and” joins values, the source holds several entries; their conditions need not be identical. Equal entries are not always repeated. Inconclusive results are not listed. A number with no mark means an inactive call. Calls of active or inactive are those of the source. The call rests on the fitted dose curve; in most records, active means well fitted inhibition curve with a large enough effect; inconclusive means small, poorly fitted or top-dose-only effect; inactive means flat fitted curve, though single readings scatter.
Further: nearly all actives have a fitted effect of over 60% in size.
Potency means the concentration at half of the fitted maximal effect.

Regarding `OCCCNc1cc(-c2ccnc(Nc3cccc(Cl)c3)n2)ccn1`, the Potency in the assay with CRL-7250 is 46.9 nM (active) and 146 nM (active); in the assay on HEK293, 209 nM (active) and 231 nM (active); in the assay with HaCat [1], 105 nM (active) and 820 nM (active); in the assay on KB-3-1 it was 118 nM (active) and 206 nM (active); with NIH3T3 it was 166 nM (active) and 580 nM (active); in the assay on MKL-2, 296 nM (active). The Potency in the assay with UISO is 148 nM (active).

`O=C(Cc1ccc(-c2ccc(OCCN3CCOCC3)cc2)cn1)NCc1ccccc1`: the Potency is 23.5 nM (active) and 1.3 µM (active) in the assay on CRL-7250; 14.8 nM (active) and 184 nM (active) in the assay with HEK293; 26.4 nM (active) and 731 nM (active) with KB-3-1; 46.9 nM (active) in the assay with MCC-13; 93.5 nM (active) in the assay with MCC-26; 46.9 nM (active) in the assay with UISO. Also, the compound was called inactive with HaCat [1]. In the assay on HACAT [2], the Potency entry was “inactive”.

In the case of `O=C(Nc1cn[nH]c1-c1nc2ccc(CN3CCOCC3)cc2[nH]1)NC1CC1`, the Potency with CRL-7250 is 1.3 µM (active); with HEK293, 10.5 µM (active) and 3.66 µM (active); in the assay with HaCat [1], 2.64 µM (active) and 231 nM (active); in the assay with KB-3-1, 5.9 µM (active) and 4.11 µM (active); in the assay on NIH3T3 it was 1.48 µM (active) and 1.84 µM (active); with MCC-13 it was 935 nM (active). Further, the figures for the Potency in the assay on MCC-26, in the assay with MKL-2 and in the assay on UISO were 1870 nM (active), 26400 nM (active) and 8330 nM (active), respectively.

Regarding `CC[C@@H]1C(=O)N(C)c2cnc(Nc3ccc(C(=O)NC4CCC(N5CCN(CC6CC6)CC5)CC4)cc3OC)nc2N1C(C)C` (stereo not given in full), the Potency in the assay on CRL-7250 is 332 nM (active) and 14.6 µM (active); with HEK293, 26.4 nM (active) and 20.6 nM (active) and 13 nM (active); in the assay with HaCat [1], 0.059 µM (active); in the assay with KB-3-1, 11.8 nM (active) and 4.6 nM (active); in the assay on NIH3T3, 2.64 µM (active) and 1.46 µM (active) and 1.3 µM (active); with MCC-13 it was 469 nM (active). For the same compound, the Potency is 74.3 nM (active) in the assay on MKL-1 and 4180 nM (active) with MKL-2.

For `Cc1c(CN2CCN(S(C)(=O)=O)CC2)sc2c(N3CCOCC3)nc(-c3cnc(N)nc3)nc12`, the Potency with CRL-7250 was 166 nM (active) and 259 nM (active); in the assay on HEK293, 59 nM (active) and 326 nM (active); with HaCat [1], 0.0418 µM (active); in the assay with KB-3-1, 83.3 nM (active); in the assay with NIH3T3, 148 nM (active) and 517 nM (active); with MCC-26, 833 nM (active). In addition, the Potency in the assay on MKL-2 was 118 nM (active); in the assay on UISO, 264 nM (active).

As to `Cc1cc(Nc2nc(N[C@@H](C)c3ccc(F)cc3)c(C#N)cc2F)n[nH]1`, the Potency is 16.6 µM (active) and 7.31 µM (active) with CRL-7250; 2.64 µM (active) and 1.3 µM (active) in the assay on HEK293; 2.59 µM (active) in the assay with HaCat [1]; 1.05 µM (active) and 731 nM (active) in the assay with KB-3-1; 3.72 µM (active) and 4.11 µM (active) in the assay with NIH3T3; 7430 nM (active) in the assay with MCC-26.

On to `Nc1ccccc1NC(=O)c1ccc(CNc2nccc(-c3cccnc3)n2)cc1`, for which the Potency was 4.18 µM (active) and 5.17 µM (active) in the assay with CRL-7250; 1.64 µM (active) in the assay with HEK293; 3.72 µM (active) in the assay on HaCat [1]; 1.87 µM (active) and 2.06 µM (active) in the assay with KB-3-1; 5260 nM (active) in the assay on MCC-13; 2350 nM (active) in the assay with MKL-1. Also, the Potency in the assay with MKL-2 was 1480 nM (active); in the assay on UISO, 2350 nM (active).

On to `O=C(NCCCNc1nc(Nc2cccc(NC(=O)N3CCCC3)c2)ncc1I)c1cccs1`, for which the Potency with CRL-7250 is 5.9 µM (active); in the assay with HEK293, 20.9 µM (active); with HaCat [1] it was 18.7 µM (active); in the assay with KB-3-1, 13200 nM (active); in the assay on NIH3T3 it was 2.09 µM (active); in the assay on MCC-13, 9350 nM (active). Moreover, in the assay with UISO, the Potency was 16600 nM (active). For the same compound, the Potency entry with MKL-2 was “inactive”.

On to `Cc1ccc(-c2ncn(-c3ccc(Nc4nccc(-c5cccc(N6CCOCC6)c5)n4)cc3)n2)cn1`, for which the Potency was 0.118 µM (active) with CRL-7250; 0.332 µM (active) with HEK293; 0.418 µM (active) in the assay with HaCat [1]; 209 nM (active) with KB-3-1; 526 nM (active) in the assay on MCC-13; 264 nM (active) with MCC-26. The Potency is 235 nM (active) with MKL-1 and 52.6 nM (active) with MKL-2.

On to `CN1CCC(CNc2ccc3ncc(-c4cccc(OC(F)(F)F)c4)n3n2)CC1`, for which the Potency with CRL-7250 was 4.69 µM (active); with HEK293, 23.5 µM (active); with HaCat [1], 13.2 µM (active) and 16.4 µM (active); in the assay with KB-3-1, 20900 nM (active). The Potency entry with MCC-13, in the assay on MCC-26 and in the assay on MKL-2 was “inactive” in each case.

In the case of `CNC(=O)c1cc(Oc2ccc(NC(=O)Nc3cc(C(C)(C)C)nn3-c3ccc4ncccc4c3)c(F)c2)ccn1`, the Potency was 13.2 µM (active) and 18.4 µM (active) in the assay on CRL-7250; 23.5 µM (active) in the assay with HEK293; 7.31 µM (active) in the assay on HaCat [1]; 9.35 µM (active) and 5.17 µM (active) with KB-3-1; 2.96 µM (active) with NIH3T3. Also, the Potency entry in the assay with MCC-13, in the assay with MKL-1 and in the assay with MKL-2 was “inactive” throughout.
